# Source: PubChem BioAssay (EPA / NIEHS)
# Results filed as inconclusive are left out. Activity calls are given as the source filed them. The calls were made as follows: active = hit-call score of the fitted dose curve at least 0.9, where 1 is the maximum; inconclusive = response in the unintended direction; inactive = score below 0.9.
# What was measured:
# [1] = target: rat Neurokinin-1 Receptor (NK1), Tacr1 (gene 24807) (UniProt P14600); assay: NVS_GPCR_rNK1: NovaScreen (NVS) G Protein-Coupled Receptor Assay for rat Neurokinin-1 Receptor (NK1) (AID 2283309)
# How it was run: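 Competitive radioligand binding to NK1 in rat submaxillary membranes, 1 h incubation, filtration and scintillation read-out. Compounds first screened at 25 uM in duplicate, then concentration-response for actives; signal loss relative to DMSO.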
# [2] = target: rat Neonicotinoid receptor (NNR), Chrna7 (gene 25302) (UniProt Q05941); assay: NVS_LGIC_rNNR_BungSens: NovaScreen (NVS) Ligand-Gated Ion Channel Assay for rat Neonicotinoid receptor (NNR) (AID 2283315)
# Chain of rat Neonicotinoid receptor (NNR), Chrna7 (gene 25302) (Q05941 whole entry, looked up): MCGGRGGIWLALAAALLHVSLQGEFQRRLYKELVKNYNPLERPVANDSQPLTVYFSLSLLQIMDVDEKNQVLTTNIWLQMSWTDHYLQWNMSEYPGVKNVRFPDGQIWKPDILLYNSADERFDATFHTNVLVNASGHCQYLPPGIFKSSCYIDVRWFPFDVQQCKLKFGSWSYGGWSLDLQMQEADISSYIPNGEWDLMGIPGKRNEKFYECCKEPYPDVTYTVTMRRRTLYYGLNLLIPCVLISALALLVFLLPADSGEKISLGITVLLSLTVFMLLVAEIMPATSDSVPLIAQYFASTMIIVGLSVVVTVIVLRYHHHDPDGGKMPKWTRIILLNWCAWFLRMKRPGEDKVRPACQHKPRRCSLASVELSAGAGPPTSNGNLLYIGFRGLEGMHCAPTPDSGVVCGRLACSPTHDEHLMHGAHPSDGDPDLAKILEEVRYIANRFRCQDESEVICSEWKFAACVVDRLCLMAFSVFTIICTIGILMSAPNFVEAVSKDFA
# How it was run: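 Rat cortical membrane preparation incubated 2.5 h with tritiated or iodinated radioligand and test chemical. Bound radioactivity was filtered and counted by scintillation, and displacement was analysed against DMSO.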
# [3] = target: human Opioid Receptor Mu (Opiate Mu), OPRM1 (gene 4988) (UniProt P35372); assay: NVS_GPCR_hOpiate_mu: NovaScreen (NVS) G Protein-Coupled Receptor Assay for human Opioid Receptor Mu (Opiate Mu) (AID 2283290);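 also: hits lower bound tracer signal versus DMSO meaning displacement of the ligand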
# Chain of human Opioid Receptor Mu (Opiate Mu), OPRM1 (gene 4988) (P35372 whole entry, looked up): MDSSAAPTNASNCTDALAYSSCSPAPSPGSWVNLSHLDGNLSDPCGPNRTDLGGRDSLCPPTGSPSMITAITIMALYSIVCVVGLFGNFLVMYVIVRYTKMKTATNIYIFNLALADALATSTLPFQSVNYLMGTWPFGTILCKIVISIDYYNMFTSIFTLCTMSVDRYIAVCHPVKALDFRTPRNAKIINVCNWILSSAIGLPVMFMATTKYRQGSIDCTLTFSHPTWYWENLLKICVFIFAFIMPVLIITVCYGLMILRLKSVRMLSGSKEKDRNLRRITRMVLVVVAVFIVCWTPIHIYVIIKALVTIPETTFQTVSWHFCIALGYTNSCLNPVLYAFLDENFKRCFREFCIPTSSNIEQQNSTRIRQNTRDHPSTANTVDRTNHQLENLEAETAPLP
# How it was run: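 Here, radioligand binding to CHO-extracted receptor was measured after 2.5 h using filter-based scintillation detection. Initial single-concentration screening used 25 uM in duplicate with plate controls; confirmed actives went to concentration-response testing.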
# [4] = tested on: 5-hydroxytryptamine receptor 2C (pig); assay: NVS_GPCR_p5HT2C: NovaScreen (NVS) G Protein-Coupled Receptor Assay for pig Serotonin, 5-Hydroxytryptamine Receptor 2C (5HT2C) (AID 2283288)
# How it was run: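 Radioligand displacement on membranes from pig choroid plexus, detected by filter scintillation counting after 1 h. Tested first at a single 25 uM in duplicate, then in concentration-response for actives; DMSO served as baseline.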
# [5] = target: rat Adrenergic, Alpha 1, Non-selective Receptor (Adra1), Adra1a (gene 29412) (UniProt P43140); assay: NVS_GPCR_rAdra1_NonSelective: NovaScreen (NVS) G Protein-Coupled Receptor Assay for rat Adrenergic, Alpha 1, Non-selective Receptor (Adra1) (AID 2283289)
# Chain of rat Adrenergic, Alpha 1, Non-selective Receptor (Adra1), Adra1a (gene 29412) (P43140 whole entry, looked up): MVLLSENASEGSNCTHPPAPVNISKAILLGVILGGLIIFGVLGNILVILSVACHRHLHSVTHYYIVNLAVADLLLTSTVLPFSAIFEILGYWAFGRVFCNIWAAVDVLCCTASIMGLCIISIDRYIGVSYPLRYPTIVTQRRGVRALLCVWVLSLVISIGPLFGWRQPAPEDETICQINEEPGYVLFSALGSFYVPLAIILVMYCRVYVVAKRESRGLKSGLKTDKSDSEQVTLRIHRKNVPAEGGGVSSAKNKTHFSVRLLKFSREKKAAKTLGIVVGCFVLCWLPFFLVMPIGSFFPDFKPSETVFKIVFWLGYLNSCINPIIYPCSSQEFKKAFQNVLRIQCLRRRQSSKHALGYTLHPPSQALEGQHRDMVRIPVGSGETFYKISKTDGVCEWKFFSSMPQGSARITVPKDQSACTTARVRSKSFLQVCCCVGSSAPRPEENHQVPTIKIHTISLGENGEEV
# How it was run: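 Chemicals first screened in duplicate at 25 uM, then actives tested in concentration series up to 50 uM. Binding measured as displacement of radioligand from rat forebrain membrane receptors, 1 h, filtration with scintillation readout; DMSO baseline.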
# [6] = target: rat Serotonin, 5-Hydroxytryptamine Receptor (5HT), Non-Selective Binding, Htr1a (gene 24473) (UniProt P19327); assay: NVS_GPCR_r5HT_NonSelective: NovaScreen (NVS) G Protein-Coupled Receptor Assay for rat Serotonin, 5-Hydroxytryptamine Receptor (5HT), Non-Selective Binding (AID 2283295)
# Chain of rat Serotonin, 5-Hydroxytryptamine Receptor (5HT), Non-Selective Binding, Htr1a (gene 24473) (P19327 whole entry, looked up): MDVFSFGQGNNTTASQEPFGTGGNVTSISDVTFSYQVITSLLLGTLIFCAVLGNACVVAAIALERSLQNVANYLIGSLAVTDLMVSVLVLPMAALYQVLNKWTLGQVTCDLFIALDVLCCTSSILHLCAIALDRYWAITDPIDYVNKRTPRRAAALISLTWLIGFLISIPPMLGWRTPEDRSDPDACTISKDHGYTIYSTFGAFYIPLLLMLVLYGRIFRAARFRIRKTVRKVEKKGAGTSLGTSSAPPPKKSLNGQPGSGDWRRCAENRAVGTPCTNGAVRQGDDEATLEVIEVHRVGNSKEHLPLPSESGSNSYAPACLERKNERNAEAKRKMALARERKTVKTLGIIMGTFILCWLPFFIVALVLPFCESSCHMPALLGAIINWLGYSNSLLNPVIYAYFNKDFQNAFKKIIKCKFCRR
# How it was run: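 Rat cortex membrane preparation incubated 1 h with radioligand and test chemical; bound radioactivity counted after filtration. Screening began in duplicate at 25 uM with concentration-series follow-up; fitting relative to DMSO.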
# [7] = target: rat Adrenergic, Alpha 1A Receptor (Adra1A), Adra1a (gene 29412) (UniProt P43140); assay: NVS_GPCR_rAdra1A: NovaScreen (NVS) G Protein-Coupled Receptor Assay for rat Adrenergic, Alpha 1A Receptor (Adra1A) (AID 2283296)
# Chain of rat Adrenergic, Alpha 1A Receptor (Adra1A), Adra1a (gene 29412) (P43140 whole entry, looked up): as the sequence (P43140 whole entry, looked up) above
# How it was run: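 Filter radiodetection after 1 h competitive binding on CEC-pretreated rat cortical membranes. Duplicate single-point screening at 25 uM; active chemicals retested across concentration series.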
# [8] = tested on: rat Adrenergic, Alpha 1B Receptor (Adra1B), gene 24173; assay: NVS_GPCR_rAdra1B: NovaScreen (NVS) G Protein-Coupled Receptor Assay for rat Adrenergic, Alpha 1B Receptor (Adra1B) (AID 2283297)
# How it was run: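 Filter-binding radioligand competition on membranes from rat liver, read after 1 h by scintillation counting. Single-concentration duplicate screen at 25 uM, followed by concentration-response on actives, normalised to DMSO.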
# Adra2b (gene 24174) = Adra2b (gene 24174) (UniProt P19328); assay: NVS_GPCR_rmAdra2B: NovaScreen (NVS) G Protein-Coupled Receptor Assay for hybird cells Adrenergic, Alpha 2B Receptor (Adra2B) (AID 2283306)
# Chain of Adra2b (gene 24174) (P19328 whole entry, looked up): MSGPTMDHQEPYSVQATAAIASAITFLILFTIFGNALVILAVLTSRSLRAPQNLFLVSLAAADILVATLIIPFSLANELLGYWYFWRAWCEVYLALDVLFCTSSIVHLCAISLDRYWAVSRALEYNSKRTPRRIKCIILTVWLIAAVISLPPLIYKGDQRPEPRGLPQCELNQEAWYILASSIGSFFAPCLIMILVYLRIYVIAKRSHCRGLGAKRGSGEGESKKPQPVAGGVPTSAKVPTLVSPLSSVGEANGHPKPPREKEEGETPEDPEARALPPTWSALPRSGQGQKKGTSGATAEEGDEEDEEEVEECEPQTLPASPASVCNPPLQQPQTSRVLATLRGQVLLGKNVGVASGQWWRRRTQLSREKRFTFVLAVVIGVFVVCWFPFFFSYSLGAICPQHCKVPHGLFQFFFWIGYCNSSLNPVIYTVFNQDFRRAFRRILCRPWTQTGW
# How it was run: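 Compounds screened first at 25 uM in duplicate, with actives followed up in concentration-response; specific radioligand displacement from hybrid neuroglioma/blastoma cell membrane preparations measured by filter scintillation counting after 1 h, normalized to DMSO.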
# [9] = target: rat Opioid Receptor, Non-selective Sodium (Na+) Binding, Oprm1 (gene 25601) (UniProt P33535); assay: NVS_GPCR_rOpiate_NonSelectiveNa: NovaScreen (NVS) G Protein-Coupled Receptor Assay for rat Opioid Receptor, Non-selective Sodium (Na+) Binding (AID 2283311)
# Chain of rat Opioid Receptor, Non-selective Sodium (Na+) Binding, Oprm1 (gene 25601) (P33535 whole entry, looked up): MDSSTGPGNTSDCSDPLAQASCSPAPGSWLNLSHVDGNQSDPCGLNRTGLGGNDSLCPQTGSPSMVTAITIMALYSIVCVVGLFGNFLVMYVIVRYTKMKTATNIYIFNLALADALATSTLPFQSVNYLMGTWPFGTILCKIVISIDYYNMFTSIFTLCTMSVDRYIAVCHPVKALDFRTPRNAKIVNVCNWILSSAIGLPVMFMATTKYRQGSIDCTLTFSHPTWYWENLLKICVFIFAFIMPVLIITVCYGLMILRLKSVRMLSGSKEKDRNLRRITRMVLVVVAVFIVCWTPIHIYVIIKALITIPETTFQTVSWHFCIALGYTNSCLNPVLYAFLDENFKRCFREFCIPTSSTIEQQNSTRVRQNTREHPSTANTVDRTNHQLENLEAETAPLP
# How it was run: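 Filtration radioligand binding on rat forebrain membrane preparations, read 1.5 h after dosing. Single-concentration 25 µM primary screen in duplicate, followed by singleton concentration series to 50 µM max for actives; DMSO baseline.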
# [10] = target: rat Adrenergic Receptor, Beta (Adrb), Non-selective Binding, Adrb1 (gene 24925) (UniProt P18090); assay: NVS_GPCR_rAdrb_NonSelective: NovaScreen (NVS) G Protein-Coupled Receptor Assay for rat Adrenergic Receptor, Beta (Adrb), Non-selective Binding (AID 2283298)
# Chain of rat Adrenergic Receptor, Beta (Adrb), Non-selective Binding, Adrb1 (gene 24925) (P18090 whole entry, looked up): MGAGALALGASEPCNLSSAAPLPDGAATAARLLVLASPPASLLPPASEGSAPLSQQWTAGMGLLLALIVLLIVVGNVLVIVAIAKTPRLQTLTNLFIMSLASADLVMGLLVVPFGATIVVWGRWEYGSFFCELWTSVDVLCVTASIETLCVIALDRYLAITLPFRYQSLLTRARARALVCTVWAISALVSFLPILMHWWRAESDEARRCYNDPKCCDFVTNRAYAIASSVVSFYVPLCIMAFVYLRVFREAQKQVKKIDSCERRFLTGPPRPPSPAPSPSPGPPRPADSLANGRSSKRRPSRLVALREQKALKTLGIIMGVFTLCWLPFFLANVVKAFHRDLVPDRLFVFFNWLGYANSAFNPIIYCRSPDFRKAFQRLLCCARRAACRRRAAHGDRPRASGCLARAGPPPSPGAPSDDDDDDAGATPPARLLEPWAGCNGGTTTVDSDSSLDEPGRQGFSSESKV
# How it was run: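 Rat cortical membranes incubated 1 h with beta-adrenergic radioligand and test chemical; bound ligand measured by filtration and scintillation counting. Screen at 25 uM duplicate, then concentration series with 50 uM maximum; loss of signal versus DMSO.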
# [11] = target: mouse Cholecystokinin, CCK2 Receptor (CCKB), Cckbr (gene 12426) (UniProt P56481); assay: NVS_GPCR_mCKKBCentral: NovaScreen (NVS) G Protein-Coupled Receptor Assay for mouse Cholecystokinin, CCK2 Receptor (CCKB) (AID 2283293)
# Chain of mouse Cholecystokinin, CCK2 Receptor (CCKB), Cckbr (gene 12426) (P56481 whole entry, looked up): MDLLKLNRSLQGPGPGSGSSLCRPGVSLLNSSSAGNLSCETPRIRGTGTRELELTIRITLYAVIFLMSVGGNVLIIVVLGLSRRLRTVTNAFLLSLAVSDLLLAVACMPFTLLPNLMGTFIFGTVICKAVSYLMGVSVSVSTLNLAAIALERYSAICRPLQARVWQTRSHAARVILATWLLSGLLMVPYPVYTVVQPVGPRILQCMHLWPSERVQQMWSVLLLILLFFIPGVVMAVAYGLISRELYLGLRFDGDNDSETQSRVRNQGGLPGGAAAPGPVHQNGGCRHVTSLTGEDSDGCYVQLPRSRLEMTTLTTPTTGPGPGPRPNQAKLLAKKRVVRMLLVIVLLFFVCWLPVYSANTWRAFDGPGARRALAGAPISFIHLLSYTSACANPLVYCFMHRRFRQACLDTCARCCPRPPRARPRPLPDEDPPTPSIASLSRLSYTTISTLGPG
# How it was run: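 Mouse forebrain membrane preparation incubated 2 h with chemical and radioligand; bound radioactivity counted after filtration. Single-concentration duplicate screen at 25 uM, then concentration series to 50 uM max for hits, DMSO as baseline.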
# [12] = target: rat Adrenergic Receptor, Alpha 2 (Adra2), Non-selective Binding, Adra2a (gene 25083) (UniProt P22909); assay: NVS_GPCR_rAdra2_NonSelective: NovaScreen (NVS) G Protein-Coupled Receptor Assay for rat Adrenergic Receptor, Alpha 2 (Adra2), Non-selective Binding (AID 2283299)
# How it was run: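 Filter-based scintillation counting of radioligand binding to rat cortical membrane receptors, measured 1.25 hours post-dosing; loss of signal versus DMSO indicates displacement. Initial single-concentration duplicate at 25 uM, then concentration series.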
# [13] = target: guinea pig Bradykinin Receptor B2 (BK2), BDKRB2 (gene 100135486) (UniProt O70526); assay: NVS_GPCR_gBK2: NovaScreen (NVS) G Protein-Coupled Receptor Assay for guinea pig Bradykinin Receptor B2 (BK2) (AID 2283292)
# Chain of guinea pig Bradykinin Receptor B2 (BK2), BDKRB2 (gene 100135486) (O70526 whole entry, looked up): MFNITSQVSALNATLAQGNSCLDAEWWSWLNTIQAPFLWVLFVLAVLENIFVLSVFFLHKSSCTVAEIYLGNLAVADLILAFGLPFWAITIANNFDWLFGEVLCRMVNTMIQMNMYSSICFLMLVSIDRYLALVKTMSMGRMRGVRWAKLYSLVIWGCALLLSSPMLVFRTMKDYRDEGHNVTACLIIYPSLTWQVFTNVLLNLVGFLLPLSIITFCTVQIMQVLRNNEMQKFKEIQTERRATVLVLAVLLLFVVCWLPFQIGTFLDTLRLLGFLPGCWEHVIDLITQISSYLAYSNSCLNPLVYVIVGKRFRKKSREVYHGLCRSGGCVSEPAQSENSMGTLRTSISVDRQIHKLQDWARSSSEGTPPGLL
# How it was run: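 Guinea pig ileum membrane preparation incubated 1 h with radioligand and test chemical; bound counts measured after filtration. Primary duplicate screening at 25 uM, then singleton concentration series with a 50 uM top dose; DMSO as baseline.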
# [14] = target: guinea pig Serotonin, 5-Hydroxytryptamine Receptor 4 (5HT4), HTR4 (gene 100135548) (UniProt O70528); assay: NVS_GPCR_g5HT4: NovaScreen (NVS) G Protein-Coupled Receptor Assay for guinea pig Serotonin, 5-Hydroxytryptamine Receptor 4 (5HT4) (AID 2283294)
# Chain of guinea pig Serotonin, 5-Hydroxytryptamine Receptor 4 (5HT4), HTR4 (gene 100135548) (O70528 whole entry, looked up): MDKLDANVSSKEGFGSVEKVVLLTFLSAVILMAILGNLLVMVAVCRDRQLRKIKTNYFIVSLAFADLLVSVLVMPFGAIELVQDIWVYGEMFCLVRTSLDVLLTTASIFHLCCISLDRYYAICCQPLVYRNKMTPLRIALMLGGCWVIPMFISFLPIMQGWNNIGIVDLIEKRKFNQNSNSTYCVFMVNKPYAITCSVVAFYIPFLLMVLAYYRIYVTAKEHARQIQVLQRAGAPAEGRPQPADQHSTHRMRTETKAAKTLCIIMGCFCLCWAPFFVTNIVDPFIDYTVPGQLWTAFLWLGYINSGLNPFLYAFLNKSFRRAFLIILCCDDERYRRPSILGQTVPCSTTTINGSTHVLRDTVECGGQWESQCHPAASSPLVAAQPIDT
# How it was run: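 Compounds first screened in duplicate at 25 uM, actives followed up in concentration series. Binding measured as displacement of specific radioligand from guinea pig striatal membranes, 1 h, filter-based scintillation read-out versus DMSO baseline.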
# [15] = target: rat Gamma-Aminobutyric Acid Type B Receptor (GABBR), Gabbr1 (gene 81657) (UniProt Q9Z0U4); assay: NVS_GPCR_rGABBR: NovaScreen (NVS) G Protein-Coupled Receptor Assay for rat Gamma-Aminobutyric Acid Type B Receptor (GABBR) (AID 2283301)
# How it was run: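 Rat cortical membrane preparation, competitive radioligand binding for 1 h with filtration and scintillation readout. Actives from duplicate single-point 25 uM screening proceeded to concentration series with 50 uM top concentration.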
# [16] = target: rat Neurokinin-3 Receptor (NK3), Tacr3 (gene 24808) (UniProt P16177); assay: NVS_GPCR_rNK3: NovaScreen (NVS) G Protein-Coupled Receptor Assay for rat Neurokinin-3 Receptor (NK3) (AID 2283310)
# How it was run: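 Filter-based radioligand displacement on rat cortex membrane preparations, read by scintillation 2 h post-dose. Chemicals first tested in duplicate at 25 uM; actives followed up in concentration series with a 50 uM maximum.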
smiles,measurement,setting,value
CCOC(=O)C(C)(C)Oc1ccc(Cl)cc1,outcome,[1],inactive
same,outcome,[2],inactive
CC=Cc1ccc(O)c(OC)c1,outcome,[3],inactive
CN1CCN(Cc2cc(-c3ccc4[nH]c(=O)oc4c3)co2)[C@@H](c2ccc(F)cc2)C1,AC50,[4],0.25 µM (active)
same,AC50,[5],8.23 µM (active)
same,AC50,[3],22 µM (active)
same,AC50,[6],0.0493 µM (active)
same,AC50,[7],10.3 µM (active)
same,AC50,[8],22 µM (active)
same,AC50,Adra2b (gene 24174),15.8 µM (active)
same,AC50,[1],22 µM (active)
same,outcome,[9],inactive
Oc1ccc2ccccc2c1N=Nc1ccccc1,AC50,[3],37.4 µM (active)
Cc1nc(-c2ccc3c(c2)CCN(CCC2CCC(NC(=O)/C=C/c4ccc(F)cc4)CC2)CC3)no1 (centres undefined),outcome,[10],inactive
same,outcome,[2],inactive
CC1=C(/C=C/C(C)=C/C=C/C(C)=C/CO)C(C)(C)CCC1,outcome,[3],inactive
same,outcome,[6],inactive
Nc1ccc(S(=O)(=O)c2ccc(N)cc2)cc1,outcome,[9],inactive
O=C(N[C@@H](Cc1ccccc1)[C@@H](O)C(=O)N1C[C@@H](O)[C@@H](O)C1)c1cc2cc(Cl)ccc2[nH]1,AC50,[3],4.96 µM (active)
same,AC50,[11],8.74 µM (active)
same,outcome,[6],inactive
same,AC50,[9],19.4 µM (active)
CCOC(=O)CCC(=O)OCC,outcome,[4],inactive
same,outcome,[3],inactive
same,outcome,[7],inactive
same,outcome,[12],inactive
COc1cc(C=O)ccc1O,outcome,[13],inactive
Cc1nc(C)nc(N2C[C@@H](C)N(c3ccnc([C@@H](C)O)n3)[C@@H](C)C2)n1,outcome,[14],inactive
same,outcome,Adra2b (gene 24174),inactive
COc1ccc2c(c1)c(CC(=O)O)c(C)n2C(=O)c1ccc(Cl)cc1,outcome,[15],inactive
CCc1c(C(=O)NN2CCCCC2)nn(-c2ccc(Cl)cc2Cl)c1-c1ccc(Br)cc1,outcome,[3],inactive
same,outcome,[14],inactive
same,AC50,[6],12 µM (active)
same,outcome,[16],inactive
C=CCOC(=O)c1ccccc1C(=O)OCC=C,AC50,[4],25 µM (active)
Oc1ccc2c(c1)OC[C@@H](N1CCC(O)(c3ccc(F)cc3)CC1)[C@H]2O,outcome,[4],inactive
same,outcome,[5],inactive
same,outcome,[3],inactive
same,outcome,[14],inactive
same,outcome,[8],inactive
same,AC50,[10],5.17 µM (active)
same,outcome,[9],inactive
CCCCCCCCCCC,outcome,[13],inactive
CCCCc1ccc2c(n1)[C@@H](c1ccc(OC)cc1C[C@H](C)C(=O)O)[C@H](C(=O)O)[C@H]2c1ccc2c(c1)OCO2,AC50,[11],20 µM (active)
